# BAZ2B inh = qHTS Assay for Inhibitors of BAZ2B; AID 504333, 2011; Bromodomain adjacent to zinc finger domain protein 2B (Homo sapiens), Q9UIF8; 4.4% of 360,000 active; Potency, µM (series often up to 114 µM), inactives show at the top dose activity change, negative = inhibition, hits mostly inhibitors; AlphaScreen BAZ2B-H3K14Ac peptide displacement; note: potency is the fitted concentration of half-maximal effect; % is set by controls: 0 for no effect and ±100 for the full control effect; nearly all actives have a fitted effect of over 60% in size
#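 BAZ2B 50 nM plus b-H3(5-23)K14Ac 50 nM, PBS pH 7.4/0.01% Tween-20, 30 min RT; compound added (max 110 uM), 30 min RT; streptavidin donor/Ni-chelate acceptor beads 10 ug/mL final, 20 min dark; AlphaScreen read.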
# PI5P4K alpha inh = qHTS for Inhibitors of phosphatidylinositol 5-phosphate 4-kinase (PI5P4K) | Phosphatidylinositol 5-phosphate 4-kinase type-2 alpha (Homo sapiens), P48426 | PI5P4Kalpha enzyme, ADP-Glo luminescence, 60 min; stronger effect = lower value | max response, % | 1.2% of 330,000 active; active = max response of -50% or lower; inconclusive = between -30% and -50%; inactive = -30% or higher; note: value at the top dose of about 77 µM; % is set by controls: 0 for no effect and ±100 for the full control effect
#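 qHTS, 1536-well: enzyme/substrate mix, compound by pin tool, 5 microM ATP final; RT 60 min; ADP-Glo reagents 1 (45 min) then 2 (30 min); luminescence.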
# PLK1 PBD block = qHTS for Inhibitors of PLK1-PDB (polo-like kinase 1 - polo-box domain): Primary Screen. Serine/threonine-protein kinase PLK1 (Homo sapiens), P53350. Plk1 PBD binding of FITC phosphopeptide, fluorescence polarization. Potency, µM, without a hit: max response, negative = inhibition, hits mostly inhibitors. 2.8% of 360,000 active; note: potency is the fitted concentration of half-maximal effect; series mostly up to about 57 µM; % is set by controls: 0 for no effect and ±100 for the full control effect; nearly all actives have a fitted effect of over 65% in size
# JMJD2A Tudor = qHTS Assay for Inhibitors of JMJD2A-Tudor Domain. 4.4% of 390,000 active. Potency, µM (doses to about 114 µM), for inactives: at the highest dose activity change, negative = inhibition, most hits filed as inhibitors. AlphaScreen JMJD2A-Tudor / H3K4me3 peptide binding. Lysine-specific demethylase 4A (Homo sapiens), O75164; note: potency is the fitted concentration of half-maximal effect; % is set by controls: 0 for no effect and ±100 for the full control effect; nearly all actives have a fitted effect of over 50% in size
# HP1b binding inh = HTS for Inhibitors of HP1-beta Chromodomain Interactions with Methylated Histone Tails; Chromobox protein homolog 1 (Homo sapiens), P83916; AlphaScreen HP1-beta / biotin-H3K9me3 peptide binding; Potency, µM (series often up to 114 µM), inactives show at the top dose activity change, negative = inhibition, actives largely listed as inhibitors; 0.56% of 390,000 active; AID 540317, 2011; note: potency is the fitted concentration of half-maximal effect; nearly all actives have a fitted effect of over 70% in size
# Target sequence (P83916 whole entry, looked up): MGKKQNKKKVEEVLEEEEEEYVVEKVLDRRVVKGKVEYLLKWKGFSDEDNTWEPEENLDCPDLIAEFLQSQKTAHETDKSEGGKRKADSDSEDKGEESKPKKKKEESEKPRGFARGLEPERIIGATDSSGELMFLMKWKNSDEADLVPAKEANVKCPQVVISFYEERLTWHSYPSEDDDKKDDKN
#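 Compound inhibition of the preformed complex between 50 nM HP1-beta and 50 nM biotinylated H3K9me3 peptide was read by AlphaScreen. Buffer was PBS pH 7.4 with 0.01% Tween-20. Incubations ran 30 min at room temperature, with 10 ug/mL donor/acceptor beads.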
# G9a block = qHTS Assay for Inhibitors of Histone Lysine Methyltransferase G9a; Histone-lysine N-methyltransferase EHMT2 (Homo sapiens), Q96KQ7; G9a H3K9 monomethylation, AlphaScreen, 2 h; Potency, µM (top dose mostly 102 µM), for inactives: at the highest dose activity, negative = inhibition, actives largely listed as inhibitors; 8.8% of 350,000 active; note: potency is the fitted concentration of half-maximal effect; % is set by controls: 0 for no effect and ±100 for the full control effect; nearly all actives have a fitted effect of over 75% in size
# Target sequence (Q96KQ7 913-1193 limits assumed): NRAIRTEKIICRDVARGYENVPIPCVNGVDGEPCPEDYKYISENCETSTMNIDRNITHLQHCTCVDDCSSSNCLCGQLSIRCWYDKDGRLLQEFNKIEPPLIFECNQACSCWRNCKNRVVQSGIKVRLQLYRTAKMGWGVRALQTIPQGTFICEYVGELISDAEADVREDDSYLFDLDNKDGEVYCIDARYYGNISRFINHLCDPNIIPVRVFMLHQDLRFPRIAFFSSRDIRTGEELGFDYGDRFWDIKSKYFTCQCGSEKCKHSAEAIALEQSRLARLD
#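 AlphaScreen read-out: biotin-H3K9 peptide (500 nM) methylation by 20 nM enzyme with 20 uM SAM, 2 h at room temperature after 15 min compound preincubation; anti-monomethyl H3K9 antibody plus donor/acceptor beads, 10 min dark.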
# An asterisk follows results filed as active; ? = inconclusive; · = no result shown; ! = not confirmed by another sample; [ ] = dose if it differs, or a comment. Most compounds without a hit are left out; they make up all but 12% or so of the library. Unless noted, calls come from the whole dose curve; as a rule, active = well fitted curve in the direction sought with a large enough effect; inconclusive = small, poorly fitted or top-dose-only effect, or another doubt; inactive = no such curve, though single readings can be large; an effect the other way counts as inactive or inconclusive.
SMILES,BAZ2B inh,PI5P4K alpha inh,PLK1 PBD block,JMJD2A Tudor,HP1b binding inh,G9a block
COc1ccc(/C(C)=N/Nc2ccccc2Cl)c(O)c1,?,0,-5%,?,-18%,1µM*
Cc1ccc(NC(=O)CCNS(=O)(=O)c2cccs2)cc1F,2%,-5,5%,-2%,28%,10%
Cc1nc(N)sc1N=Nc1ccc(Br)cc1,25µM*,·,-1%,?,-33%,?
COc1ccc(NC(=O)N2CC[C@@]3(CCCN(C(=O)c4cccc(F)c4)C3)C2)cc1,·,·,·,·,·,4%[12.7 µM]
O=C(NCc1ccccc1)c1ccc2c(=O)n(CCCN3CCCC3=O)c(=S)[nH]c2c1,-11%,-14,-5%,-17%,32%,45µM*
CCN(CC)c1ccc(/C=N/Nc2cccc(C)c2)c(O)c1,50µM*,-2,?,40µM*,18µM*,1.4µM*
CCOC(=O)c1ccc(NC(=O)Cc2noc3ccc(C)cc23)cc1,-1%,·,·,-6%,51%,13µM*
CC(=O)N1CCN(c2ccc(NC(=O)c3ccc(OCc4ccccc4)cc3)cc2)CC1,-2%,-28,15µM*,?,14%,12%[59 µM]
Cc1ccc(C2=NN=C(NC(=O)CSc3nnc4c5ccccc5n(C)c4n3)SC2)cc1,-10%,?,-26%,?,15%,45µM*
CN1C(=O)C2(c3ccccc31)N(c1cccc(F)c1)C(=O)CS2(=O)=O (centres undefined),27%[57.1 µM],·,·,-11%,54%,16µM*
COc1ccc(N2CCN(c3oc(COc4ccc(Cl)cc4)nc3C#N)CC2)cc1,3.5µM*,5,0%,?,?,?
O=C(NC(=S)Nc1ccc(S(=O)(=O)Nc2ccccc2)cc1)C1CC1,-31%,-6,-27%,-21%,-4%,14µM*
O=C(Cn1c(=O)n(-c2ccc(F)cc2)c(=O)c2sc3ccccc3c21)N1CCCC1,-17%,·,·,-20%,10%,-21%[59 µM]
Cc1ccc2cc(CN(Cc3ccc(F)cc3)Cc3nnnn3C3CCCC3)c(=O)[nH]c2c1,3%,·,-1%,-31%,14%,14µM*
O=[N+]([O-])c1ccccc1S(=O)(=O)NCc1cccnc1,-10%,-11,27µM*,-11%[11.4 µM],-5%,-8%[12.7 µM]
COc1ccc(OC)c(C2/C(=C(/O)c3cnn(-c4ccccc4)c3C)C(=O)C(=O)N2CCN(C)C)c1 (centres undefined),50µM*,?,-2%,-4%,25%,?
CC12CCC(C(=O)NNc3ccc([N+](=O)[O-])cc3)(OC1=O)C2(C)C (centres undefined),-3%,-1,-5%,1%,33%,4%
S=c1nc(C23CC4CC(CC(C4)C2)C3)[nH][nH]1,-6%,-16,?,3.5µM*,-31%,-127%[59 µM]
CC1CN(S(=O)(=O)c2cccc(C(=O)OCC(=O)N3CCCCCC3)c2)CC(C)O1 (centres undefined),·,1,-13%,-19%,-8%,·
CCN(CC)S(=O)(=O)c1cccc(-c2cn3cc(C)ccc3n2)c1,-28%,4,-3%,-23%,10%,?
Cc1cccc(N2NC(=O)/C(=C/c3ccc(-c4ccc(Cl)c(C(=O)O)c4)o3)C2=O)c1,·,?,17µM*,?,?,13µM*
O=C(Oc1cccc2cccnc12)c1ccc(Br)o1,50µM*,-11,-1%,-23%,29%,?
Cc1nn(CC(=O)c2cccc(Cl)c2)c(C)c1[N+](=O)[O-],-9%,-6,2%,-10%,22%,-1%
CCc1ccc(NS(=O)(=O)c2c(-c3ccccc3)csc2C(=O)OC)cc1,-9%,·,·,-10%,15%,10%[59 µM]
CC(C)N=C1NN=C(c2ccc(F)cc2)CS1,-23%,?,-15%,-32%,16%,?
SMILES,BAZ2B inh,PI5P4K alpha inh,PLK1 PBD block,JMJD2A Tudor,HP1b binding inh,G9a block
Cc1cccc(C)c1Nc1nn2c(=O)c3cc4c(cc3nc2s1)OCO4,-12%,·,·,-34%,-8%,0%[59 µM]
CC(C)(C)n1nnnc1C1c2ccccc2C(=O)N1CCc1c[nH]c2ccccc12 (centres undefined),·,-1,4%,·,·,·
CCN1C(=NCCOC)N[C@@H](c2ccccc2)[C@H](C(=O)OC)[C@H]1C,50µM*,-4,-15%,-17%,16%,-11%[12.7 µM]
COC(=O)C1Cc2c([nH]c3ccccc23)CN1C(C)=O (centres undefined),-34%,-5,-15%,-29%,-21%,50µM*
FC(F)(F)c1ccc(/C=N/N2CCN(Cc3ccccc3)CC2)cc1,?,-2,-8%,?,?,?
COc1ccc(S(=O)(=O)NCCS(=O)(=O)N2CCN(c3ccccc3)CC2)cc1,10%,3,3%,-11%,24%,0%
CCc1ccccc1NC(=O)Cn1cc(S(=O)(=O)N2CCCC2)c(S(=O)(=O)N2CCCC2)c1,5%[57.1 µM],·,·,-11%,11%,-2%[59 µM]
S=C(Nc1ccccc1)Nc1nccs1,-14%,-10,-17%,?,-8%,27µM*!
CN(C(=O)COC(=O)c1ccccc1Nc1ccccc1)c1c(N)n(Cc2ccccc2)c(=O)[nH]c1=O,-26%,0,7%,-20%,15%,14µM*
Cc1noc(C)c1COC(=O)c1ccc2c(c1)S(=O)(=O)c1ccccc1C2=O,?,·,-6%,-29%,-7%,32µM*
O=C(CCCN1C(=O)C(c2ccccc2)Oc2cccnc21)Nc1ccccc1C(F)(F)F (centres undefined),-16%,·,·,3%,46%,4%[59 µM]
Cc1[nH]nc(N)c1N=Nc1ccc(Br)cc1,40µM*,·,·,·,·,·
Cc1ccc(NC(=O)Cn2c(=O)n(CCCS(=O)(=O)C3CCCCC3)c(=O)c3ccccc32)cc1F,1%,·,·,10%,26%,-3%[59 µM]

# Screening results (PubChem)
